{"source": "PubChem BioAssay", "key": {"[1]": {"assay": "disruption of biotin probe capture by avidin, counter-screen for RGS protein interaction modulators, biochemical, flow cytometry, bead-based (AID 1783;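 active = inhibition above 50%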;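 also: median green fluorescence of gated singlet beads compared with DMSO control wells; 0% = DMSO wells and 100% = complete loss of bead fluorescence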)", "settings": "streptavidin beads, fluorescein-biotin binding; at 10 µM, stronger effect = higher value"}, "[2]": {"target": "Guanine nucleotide-binding protein G(o) subunit alpha (Homo sapiens) (UniProt P09471)", "sequence (P09471 whole entry, looked up)": "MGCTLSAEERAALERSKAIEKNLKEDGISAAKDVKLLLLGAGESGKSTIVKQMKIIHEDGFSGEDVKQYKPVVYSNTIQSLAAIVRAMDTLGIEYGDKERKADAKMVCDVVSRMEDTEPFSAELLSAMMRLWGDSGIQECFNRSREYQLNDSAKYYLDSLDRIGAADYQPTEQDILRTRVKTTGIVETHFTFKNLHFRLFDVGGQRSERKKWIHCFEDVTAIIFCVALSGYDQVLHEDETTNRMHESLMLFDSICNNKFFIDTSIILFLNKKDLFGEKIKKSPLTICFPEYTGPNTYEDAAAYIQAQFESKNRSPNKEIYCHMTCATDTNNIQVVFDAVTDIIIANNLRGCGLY", "assay": "RGS8-Galphao binding modulators, confirmation, biochemical, multiplexed bead flow cytometry, single concentration (AID 1836; in the data active = binding response below about 72% or above about 130%; inactive = in between;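 also: Galphao activated as GDP AlF4 complex before binding bead RGS8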)", "settings": "bead-based flow cytometry RGS8-Galphao binding, fluorescence; at 10 µM; actives lie on both sides"}, "[3]": {"target": "Guanine nucleotide-binding protein G(o) subunit alpha (Homo sapiens) (UniProt P09471)", "assay": "RGS7-Galphao binding modulators, confirmation, biochemical, multiplexed bead flow cytometry, single concentration (AID 1837; in the data active = response below about 75% or above about 130%; inactive = in between;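 also: fluorescent Galphao activated with GDP and aluminum fluoride binding bead-coupled RGS7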)", "settings": "bead-based flow cytometry RGS7-Galphao binding; at 10 µM; actives lie on both sides"}, "[4]": {"target": "Regulator of G-protein signaling 16 (Homo sapiens) + Guanine nucleotide-binding protein G(o) subunit alpha (Homo sapiens) (UniProt O15492+P09471)", "sequence (O15492 whole entry, looked up)": "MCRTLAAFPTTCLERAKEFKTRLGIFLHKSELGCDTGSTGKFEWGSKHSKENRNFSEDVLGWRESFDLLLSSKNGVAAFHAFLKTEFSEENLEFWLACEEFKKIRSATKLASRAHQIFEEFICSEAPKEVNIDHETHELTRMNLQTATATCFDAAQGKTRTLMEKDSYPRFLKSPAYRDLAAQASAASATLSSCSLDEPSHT", "sequence (P09471 whole entry, looked up)": "as the sequence (P09471 whole entry, looked up) above", "assay": "modulators of RGS16-Galphao protein binding, confirmation, biochemical, single concentration, multiplexed bead flow cytometry (AID 1838);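 also: Galphao activated as the GDP aluminium fluoride complex binding bead-coupled RGS16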", "settings": "bead-based flow cytometry, at 10 µM, actives lie on both sides"}, "[5]": {"target": "Guanine nucleotide-binding protein G(o) subunit alpha (Homo sapiens) (UniProt P09471)", "assay": "modulators of RGS4-Galphao protein binding, confirmation, biochemical, single concentration, multiplexed bead flow cytometry (AID 1840; in the data active = binding response below about 74% or above about 130%; inactive = in between)", "settings": "at 10 µM, actives lie on both sides"}, "[6]": {"target": "Guanine nucleotide-binding protein G(o) subunit alpha (Homo sapiens) + Regulator of G-protein signaling 19 (Homo sapiens) (UniProt P09471+P49795)", "sequence (P09471 whole entry, looked up)": "as above", "sequence (P49795 whole entry, looked up)": "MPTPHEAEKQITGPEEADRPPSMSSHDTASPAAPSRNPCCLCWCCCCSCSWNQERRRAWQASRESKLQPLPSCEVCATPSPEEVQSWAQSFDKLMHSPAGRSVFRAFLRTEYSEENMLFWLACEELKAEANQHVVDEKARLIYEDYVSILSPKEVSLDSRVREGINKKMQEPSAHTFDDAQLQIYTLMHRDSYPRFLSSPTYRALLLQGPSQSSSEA", "assay": "regulators of RGS19-Galphao binding, confirmation, biochemical, single point, multiplexed bead flow cytometry (AID 1841; in the data active = response below about 50% or above about 160%; inactive = in between;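 also: 100% = no compound control and 0% = blank background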)", "settings": "bead-based flow cytometry RGS19-Galphao binding; at 10 µM; actives lie on both sides"}, "[7]": {"target": "Regulator of G-protein signaling 16 (Homo sapiens) (UniProt O15492)", "assay": "modulators of RGS–Galpha-o binding, primary screen, biochemical, multiplexed beads, flow cytometry, RGS4/7/8/16/19 (AID 1504);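 also: fluorescently labeled Galpha-o bound to GDP with aluminium fluoride binding biotinylated RGS beads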", "settings": "multiplexed bead flow cytometry, measured here: RGS16 interaction, at 10 µM"}, "[8]": {"target": "Regulator of G-protein signaling 19 (Homo sapiens) (UniProt P49795)", "assay": "modulators of RGS–Galpha-o binding, primary screen, biochemical, multiplexed beads, flow cytometry, RGS4/7/8/16/19 (AID 1504)", "settings": "multiplexed bead flow cytometry, measured here: RGS19 interaction, at 10 µM"}, "[9]": {"target": "Regulator of G-protein signaling 7 (Homo sapiens) (UniProt P49802)", "assay": "modulators of RGS–Galpha-o binding, primary screen, biochemical, multiplexed beads, flow cytometry, RGS4/7/8/16/19 (AID 1504)", "settings": "multiplexed bead flow cytometry, measured here: RGS7 interaction, at 10 µM"}, "[10]": {"target": "Regulator of G-protein signaling 8 (Homo sapiens) (UniProt P57771)", "assay": "modulators of RGS–Galpha-o binding, primary screen, biochemical, multiplexed beads, flow cytometry, RGS4/7/8/16/19 (AID 1504)", "settings": "multiplexed bead flow cytometry, measured here: RGS8 interaction, at 10 µM"}, "[11]": {"assay": "yeast TOR pathway RPL19A-GFP modulators, primary screen, cell-based, S. cerevisiae, multiplex flow cytometry (AID 1862; in the data active = percent of DMSO control GFP below about 86%;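 also: lower values mimic rapamycin by blocking the RPL19A rise seen in DMSO cells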)", "settings": "S. cerevisiae RPL19A-GFP strain, flow cytometry fluorescence, 3 h; at 10 µM; stronger effect = lower value"}, "[12]": {"assay": "modulators of MEP2-GFP levels in yeast, primary screen, S. cerevisiae, multiplex flow cytometry (AID 1867;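 active = GFP response, as percent of the DMSO control, above the screen-wide mean plus 3 SD, about 139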;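 also: median GFP channel fluorescence of barcode-gated MEP2-GFP cells measured by flow cytometry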)", "settings": "S. cerevisiae MEP2-GFP strain, 3 h, at 10 µM, stronger effect = higher value, 100% means same as DMSO wells"}, "[13]": {"assay": "modulators of CIT2-GFP expression in yeast, primary screen, S. cerevisiae, GFP fusion, multiplex flow cytometry (AID 1870;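 active = percent response above a set limit, the screen-wide mean plus 3 SD, cut at about 130% in these data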;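 also: barcoded CIT2-GFP strain pooled with four other GFP strains with rapamycin as positive control; median GFP fluorescence per well over plate mean of DMSO wells so 100% = DMSO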)", "settings": "3 h, at 10 µM, stronger effect = higher value"}, "[14]": {"assay": "modulators of LAP4-GFP expression in yeast, primary screen, S. cerevisiae, multiplex flow cytometry (AID 1873;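 active = GFP signal, as percent of the solvent control, above the screen mean plus 3 SD, about 149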)", "settings": "3 h, at 10 µM, stronger effect = higher value"}, "[15]": {"assay": "modulators of AGP1-GFP expression in yeast TOR pathway, primary screen, cell-based, multiplex flow cytometry, S. cerevisiae (AID 1887;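 active = GFP signal above the screen-wide mean plus 3 SD, that is over about 124.5% of the solvent control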;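 also: AGP1-GFP fusion strain of S. cerevisiae within a five-strain barcoded multiplex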)", "settings": "3 h, at 10 µM, stronger effect = higher value"}, "[16]": {"assay": "RPL19A-GFP modulators, yeast TOR pathway, confirmation, cell-based, S. cerevisiae, flow cytometry, cherry picks, mother/daughter gates (AID 2270;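 active = GFP response below 50% of the DMSO control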)", "settings": "S. cerevisiae RPL19A-GFP strain, 3 h, at 10 µM, stronger effect = lower value, 100 = same GFP as DMSO wells"}, "[17]": {"assay": "LAP4-GFP expression modulators in yeast, confirmation, cell-based, cherry picks, flow cytometry, mother/daughter gates (AID 2271;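 active = GFP response above 150% of the DMSO control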;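 also: ratio of sample to DMSO plate mean so 100% equals DMSO level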)", "settings": "S. cerevisiae LAP4-GFP strain, 3 h, at 10 µM, stronger effect = higher value, 100 means same as DMSO control"}, "[18]": {"assay": "modulators of MEP2-GFP levels in yeast, confirmation, S. cerevisiae, flow cytometry GFP, cherry picks (AID 2272;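 active = GFP response above 150% of the DMSO control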;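 also: ratio of well signal to plate DMSO mean so 100% equals DMSO level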)", "settings": "S. cerevisiae MEP2-GFP strain, 3 h, at 10 µM, stronger effect = higher value"}, "[19]": {"assay": "modulators of CIT2-GFP expression in yeast, confirmation, S. cerevisiae, GFP fusion, cherry picks, mother/daughter gates (AID 2274;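 active = GFP response above 150% of the DMSO level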)", "settings": "S. cerevisiae CIT2-GFP strain, flow cytometry, 3 h, at 10 µM, stronger effect = higher value"}, "[20]": {"assay": "inhibitors of CD8+ T cell-vesicle binding, pilot screen, LFA-1/ICAM-1 modulator project, MLPCN validation set, flow cytometry (AID 2523;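 active = response below a set limit, under 55% cells CD8-positive and vesicle-bound, and CD8 cells' 90th-percentile brightness under 279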;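 as to vesicle binding response: mean PE anti-B7-1 fluorescence of CD8+ cells relative to row control; 100% = QL9-loaded vesicles with DMSO vehicle in the same plate row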)", "settings": "2C mouse CD8+ T cells, at 7 µM, stronger effect = lower value; double positive events: measured here: CD8+/vesicle+ event percentage"}, "[21]": {"settings": "measured here: daughter cell gate"}, "[22]": {"settings": "measured here: mother cell gate"}}, "note": "Records with an inconclusive call do not appear. This is one part of the list. Active and inactive are the calls of the source. Rule as the data show it, unless noted: active = response below about 74% or above about 130%; inactive = in between."}
{"smiles": "COc1ccccc1CCNC(=O)CSc1nnc2ccc(-c3cccnc3)nn12", "values": [{"measurement": "inhibition", "setting": "[1]", "result": "-0.7% (inactive)"}, {"measurement": "binding response (% of control)", "setting": "[2]", "result": "100% (inactive)"}, {"measurement": "response (percent of control binding)", "setting": "[3]", "result": "103% (inactive)"}, {"measurement": "response (% of control binding)", "setting": "[4]", "result": "101% (inactive)"}, {"measurement": "binding response (% of control)", "setting": "[5]", "result": "101% (inactive)"}, {"measurement": "response (percent of control binding)", "setting": "[6]", "result": "107% (inactive)"}]}
{"smiles": "Cc1ccc(N2C(=O)C3C(c4ccccc4)(C2=O)C3(c2ccccc2)c2ccccc2)cc1", "note": "(stereo not drawn)", "values": [{"measurement": "RGS16–Galpha-o binding response", "setting": "[7]", "result": 13.2, "unit": "%"}, {"measurement": "RGS19–Galpha-o binding response", "setting": "[8]", "result": 310, "unit": "%"}, {"measurement": "RGS7–Galpha-o binding response", "setting": "[9]", "result": 14.4, "unit": "%"}, {"measurement": "RGS8–Galpha-o binding response", "setting": "[10]", "result": 23.3, "unit": "%"}, {"measurement": "inhibition", "setting": "[1]", "result": "-0.7% (inactive)"}, {"measurement": "binding response (% of control)", "setting": "[2]", "result": "91.8% (inactive)"}, {"measurement": "response (percent of control binding)", "setting": "[3]", "result": "60.8% (active)"}, {"measurement": "response (% of control binding)", "setting": "[4]", "result": "80.2% (inactive)"}, {"measurement": "binding response (% of control)", "setting": "[5]", "result": "68.2% (active)"}, {"measurement": "response (percent of control binding)", "setting": "[6]", "result": "75.7% (inactive)"}]}
{"smiles": "C[C@]12CC[C@@H]3c4ccc(O)cc4C(=O)C[C@H]3[C@@H]1CC[C@@H]2O", "values": [{"measurement": "percent of DMSO control GFP", "setting": "[11]", "result": "98.3% (inactive)"}, {"measurement": "GFP response vs DMSO", "setting": "[12]", "result": "148% (active)"}, {"measurement": "percent response of DMSO control", "setting": "[13]", "result": "116% (inactive)"}, {"measurement": "GFP response vs DMSO", "setting": "[14]", "result": "88% (inactive)"}, {"measurement": "GFP response, % of DMSO", "setting": "[15]", "result": "97.5% (inactive)"}, {"measurement": "GFP response vs DMSO", "setting": "[16]", "result": "97.4% (inactive)"}, {"measurement": "GFP response vs DMSO", "setting": "[16]; [21]", "result": 95.6, "unit": "%"}, {"measurement": "GFP response vs DMSO", "setting": "[16]; [22]", "result": 98.5, "unit": "%"}, {"measurement": "GFP response relative to DMSO", "setting": "[17]", "result": "90.2% (inactive)"}, {"measurement": "GFP response relative to DMSO", "setting": "[17]; measured here: daughter cell gate response", "result": 95.6, "unit": "%"}, {"measurement": "GFP response relative to DMSO", "setting": "[17]; measured here: mother cell gate response", "result": 92.1, "unit": "%"}, {"measurement": "GFP response vs DMSO", "setting": "[18]", "result": "95.7% (inactive)"}, {"measurement": "GFP response, % of DMSO", "setting": "[19]", "result": "111% (inactive)"}, {"measurement": "GFP response, % of DMSO", "setting": "[19]; [21]", "result": 108, "unit": "%"}, {"measurement": "GFP response, % of DMSO", "setting": "[19]; [22]", "result": 113, "unit": "%"}, {"measurement": "double positive events", "setting": "[20]", "result": 39.3, "unit": "%"}, {"measurement": "vesicle binding response", "setting": "[20]", "result": "60.7% (active)"}]}
